# Where “and” joins values, the source holds several entries; their conditions need not be identical. Equal entries are not always repeated. Among all 5,600 compounds or so, about 390 (7%) showed an effect of 50% or more. The sample as a whole holds a higher share of strong results than the screen did.
# Target: T1, Protein deacetylase HDAC6 (Homo sapiens) (UniProt Q9UBN7)
# T1 sequence (whole entry): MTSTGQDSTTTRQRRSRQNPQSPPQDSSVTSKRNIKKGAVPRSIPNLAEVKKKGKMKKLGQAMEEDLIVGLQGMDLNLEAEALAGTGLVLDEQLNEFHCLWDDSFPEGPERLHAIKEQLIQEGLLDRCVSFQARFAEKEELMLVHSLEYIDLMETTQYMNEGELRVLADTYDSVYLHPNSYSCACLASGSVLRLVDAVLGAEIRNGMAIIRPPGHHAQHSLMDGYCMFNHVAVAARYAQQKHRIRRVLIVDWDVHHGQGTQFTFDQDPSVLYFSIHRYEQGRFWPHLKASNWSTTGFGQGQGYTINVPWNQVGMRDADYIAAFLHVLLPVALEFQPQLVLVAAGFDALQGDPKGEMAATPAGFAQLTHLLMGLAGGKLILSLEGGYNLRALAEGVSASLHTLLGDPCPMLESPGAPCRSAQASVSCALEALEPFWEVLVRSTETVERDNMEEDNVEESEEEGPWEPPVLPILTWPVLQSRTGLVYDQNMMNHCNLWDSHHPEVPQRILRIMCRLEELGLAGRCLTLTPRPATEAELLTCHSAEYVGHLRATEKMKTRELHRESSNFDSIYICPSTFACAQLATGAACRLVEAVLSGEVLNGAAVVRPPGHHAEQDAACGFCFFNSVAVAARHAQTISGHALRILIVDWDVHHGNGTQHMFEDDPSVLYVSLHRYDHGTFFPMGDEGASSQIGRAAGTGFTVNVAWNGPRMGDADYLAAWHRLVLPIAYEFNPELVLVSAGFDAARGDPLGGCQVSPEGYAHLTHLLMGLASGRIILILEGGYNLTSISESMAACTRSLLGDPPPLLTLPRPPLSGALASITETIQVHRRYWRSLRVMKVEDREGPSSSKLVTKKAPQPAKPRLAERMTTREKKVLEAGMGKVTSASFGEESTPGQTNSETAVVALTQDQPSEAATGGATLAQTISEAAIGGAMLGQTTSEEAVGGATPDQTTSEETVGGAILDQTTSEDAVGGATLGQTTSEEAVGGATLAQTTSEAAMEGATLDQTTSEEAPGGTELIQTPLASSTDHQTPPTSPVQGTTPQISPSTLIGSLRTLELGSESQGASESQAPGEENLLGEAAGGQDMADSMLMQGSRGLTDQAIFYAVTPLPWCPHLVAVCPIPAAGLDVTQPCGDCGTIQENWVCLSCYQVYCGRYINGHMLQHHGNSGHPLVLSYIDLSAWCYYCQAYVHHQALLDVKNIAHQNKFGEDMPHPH
# Conditions: at 10 µM
row,SMILES,inhibition
1,O=S(=O)(O)c1ccc2[nH]c(-c3ccccc3)nc2c1,84.1%
2,CC1(C)CC(Oc2ccc(-c3ccc(-c4cn[nH]c4)cc3O)nn2)CC(C)(C)N1,8.09%
3,CCSc1ccc2c(c1)N(CCCN1CCN(C)CC1)c1ccccc1S2,70.4%
4,COC(=O)/C=C/c1cc(O)ccc1O,28.1%
5,O=C(O)C(O)Cc1ccc(O)c(O)c1 (stereo not drawn),15.4%
6,C#Cc1c[nH]c(=O)[nH]c1=O,-6.92%
7,CN[C@@H]1CCc2[nH]c3ccc(C(N)=O)cc3c2C1,9.03%
8,COc1cc(C(=O)NCc2ccc(OCCN(C)C)cc2)cc(OC)c1OC,6.33%
9,O=C(O)c1cccc(-c2noc(-c3ccccc3F)n2)c1,105%
10,COc1cc(COc2cc(N)c(Cl)cc2C(=O)CCC2CCN(CCNS(C)(=O)=O)CC2)cc(OC)c1,28.1%
11,C[C@H]1CC[C@@]2(OC1)O[C@H]1C[C@H]3[C@@H]4CC[C@@H]5C[C@@H](O)CC[C@]5(C)[C@H]4CC[C@]3(C)[C@H]1[C@@H]2C,5.04%
12,Cn1cnc2[nH]c(=O)[nH]c(=O)c21,9.47%
13,CN1C(=O)c2c(nn(Cc3ccc(-c4cccc(F)n4)cc3)c2Nc2ccccc2)N2C1=N[C@@H]1CCC[C@@H]12,-2.77%
14,Nc1nc2ccc(OC(F)(F)F)cc2s1,72.9%
15,CC[N+](C)(CC)CCOC(=O)C(O)(c1ccccc1)C1CCCCC1 (stereo not drawn),-2.19%
16,O=C1NC(c2cccc([N+](=O)[O-])c2)=CCN1c1ccccc1O,31.3%
17,CCS(=O)(=O)c1cccc(-c2cc(C(=O)NC3CCN(C)CC3)c(C)c3[nH]c4ncc(C)cc4c23)c1,12.4%
18,Cc1cc(NC(=O)Nc2ccc(F)c(F)c2)n(-c2ccccc2)n1,23.6%
19,O=C1OC2(c3cc(I)c(O)c(I)c3Oc3c2cc(I)c(O)c3I)c2c(Cl)c(Cl)c(Cl)c(Cl)c21,69.2% and 74.6%
20,CCCCCCCCCCCC(=O)N(CCO)CCO,14.4%
21,O=S(=O)(N[C@H](CO)C(C(F)(F)F)C(F)(F)F)c1ccc(Cl)s1,9.08%
22,C[C@H](N)[C@H](O)c1cccc(O)c1,1.85%
23,CNC(=O)[C@H]1O[C@@H](n2cnc3c(NCc4cccc(I)c4)ncnc32)[C@H](O)[C@@H]1O,9.22%
24,CCCCCCCC(=O)N[C@H](CN1CCCC1)[C@H](O)c1ccc2c(c1)OCCO2,6.2%
25,Sc1nc2ccccc2s1,52.6%
26,C#C[C@]1(O)CC[C@H]2[C@@H]3CCC4=CC(=O)CC[C@@H]4[C@H]3CC[C@@]21CC,-8.51%
27,CCCCC(=O)O[C@]1(C(=O)CO)CC[C@H]2[C@@H]3CCC4=CC(=O)CC[C@]4(C)[C@H]3[C@@H](O)C[C@@]21C,55.9%

row,SMILES,inhibition
1,Cn1c(NCCN(CCO)CCCc2ccc([N+](=O)[O-])cc2)cc(=O)n(C)c1=O,7.31%
2,Cc1nc(Nc2ncc(C(=O)Nc3c(C)cccc3Cl)s2)cc(N2CCN(CCO)CC2)n1,21.2%
3,COc1ccc(C(=O)/C(Br)=C/C(=O)O)cc1,-2.93%
4,C[C@@H](c1nc(-c2ccc(C#N)cc2)cs1)[C@](O)(Cn1cncn1)c1ccc(F)cc1F,13.6%
5,CCCCCCOc1ccccc1C(N)=O,93.3%
6,O=c1[nH]c2cc(C(F)(F)F)c(N3CCOCC3)cc2n(CP(=O)(O)O)c1=O,1.79%
7,COc1cc2c(=O)c(-c3ccc(O)cc3)coc2cc1O,98.7%
8,CSc1ccc(C(=O)/C=C/c2cc(C)c(OC(C)(C)C(=O)O)c(C)c2)cc1,-7.51%
9,O=C(O)CCCCCCCC(=O)O,29.8%
10,CNc1cc2[nH]c(=O)n(-c3ccc(NC(=O)NS(=O)(=O)c4ccc(Cl)s4)cc3)c(=O)c2cc1F,32.7%
11,O=C1Cc2c([nH]c3ccc(Br)cc23)-c2ccccc2N1,89.3%
12,CC(C)(C)c1ccc(CN(Cc2cccc(OCC(=O)O)c2)S(=O)(=O)c2cccnc2)cc1,3.1%
13,NS(=O)(=O)c1nn2cc(-c3ccccc3)nc2s1,96.2%
14,CC(C)C[C@H](NC(=O)CNC(=O)[C@H](Cc1ccc(O)cc1)NC(=O)[C@H](CO)NC(=O)[C@H](Cc1c[nH]c2ccccc12)NC(=O)[C@H](Cc1cnc[nH]1)NC(=O)[C@@H]1CCC(=O)N1)C(=O)N[C@@H](CCCNC(=N)N)C(=O)N1CCC[C@H]1C(=O)NCC(N)=O,18.4%
15,O=P(O)(O)OC[C@H]1OC(O)(COP(=O)(O)O)[C@@H](O)[C@@H]1O (stereo partly drawn),8.76%
16,CC#CC(=O)N1CCC[C@H]1c1nc(-c2ccc(C(=O)Nc3ccccn3)cc2)c2c(N)nccn12,10.6%
17,O=C(O)[C@H]1C[C@@H](CP(=O)(O)O)CCN1,7.25%
18,O=C1C[C@@H](c2ccccc2)Oc2cc(O)cc(O)c21,50.7%
19,O=C(O)CNC(=O)c1ccccc1,17.6%
20,COC(=O)c1ccc(O)cc1,16.3%
21,CC(C)[C@@H]1CC[C@@H](C)C[C@H]1O,2.89%
22,CN(C)CCCN1c2ccccc2Sc2ccc(Cl)cc21,59.7%
23,O=C(O)COCCN1CCN([C@H](c2ccccc2)c2ccc(Cl)cc2)CC1,-6.59%
24,CC1=C(/C=C/C(C)=C/C=C/C(C)CC=O)C(C)(C)CCC1 (stereo not drawn),0.68%
25,O=c1cc(-c2ccccc2)oc2cc(O)cc(O)c12,101%
26,CCOc1ccc(C(=O)OCCN(CC)CC)cc1,4.93%
